# Test results published in the supplement of paper PMC10849652.
# About 8,800 targets were measured; listed, in parts, are those with a hit and a random draw of the rest. About 0.5% of all pairs of compound and target were hits. Values without a mark were called inactive.
# Key:
# Experiment in all cases: log2 fold change, soluble protein after heating vs DMSO (PISA); higher = thermal stabilisation; K562 lysate, 10 uM; active = over 0.2 and 3.5 SD of the protein, either way, in both replicates (recomputed)
# alvocidib = compound: CN1CC[C@H](c2c(O)cc(O)c3c(=O)cc(-c4ccccc4Cl)oc23)[C@H](O)C1 [alvocidib]
# In short: (§1)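 Quantification was by TMTpro 16plex LC-MS/MS with equalised channel sums, applied to the supernatant after 21,000xg for 90 min. Samples were crude K562 extract at 1 mg/mL protein in PBS pH 7.4 with 1 mM MgCl2, treated with 10 μM compound for 30 min, heated for 3 min across 48°C-58°C, pooled and brought to 0.5% NP-40 at 4°C. Values are log-two fold changes in thermal stability relative to solvent controls, from duplicates.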
# Tubastatin A = compound: CN1CCc2c(c3ccccc3n2Cc2ccc(C(=O)NO)cc2)C1 [Tubastatin A]
# In short: as §1
# [1] = compound: CNC(=O)C1=CC=CC=C1NC2=NC(=NC=C2Cl)NC3=C(C=C(C=C3)N4CCOCC4)OC
# In short: as §1
# defactinib = compound: CNC(=O)c1ccc(Nc2ncc(C(F)(F)F)c(NCc3nccnc3N(C)S(C)(=O)=O)n2)cc1 [defactinib]
# In short: as §1
# [2] = compound: CNc1nc(-c2ccc3c(N)n[nH]c3c2)cc(N2C[C@@H](C(=O)NC3CCCCC3)CC[C@H]2C)n1
# In short: as §1
# encorafenib = compound: COC(=O)N[C@@H](C)CNc1nccc(-c2cn(C(C)C)nc2-c2cc(Cl)cc(NS(C)(=O)=O)c2F)n1 [encorafenib]
# In short: as §1
# [3] = compound: COC(=O)[C@H](CCSC)NC(=O)C1=C(C=C(C=C1)NC[C@H](CS)N)C2=CC=CC=C2
# In short: as §1
# alisertib = compound: COc1cc(Nc2ncc3c(n2)-c2ccc(Cl)cc2C(c2c(F)cccc2OC)=NC3)ccc1C(=O)O [alisertib]
# In short: as §1
# [4] = compound: COc1cc2nc(-c3cc(F)ccc3O)nc(N[C@@H]3CNC[C@H]3C(C)(C)O)c2cc1OC
# In short: as §1
# gefitinib = compound: COc1cc2ncnc(Nc3ccc(F)c(Cl)c3)c2cc1OCCCN1CCOCC1 [gefitinib]
# In short: as §1
# UniProt Q9BYG3, sequence (Q9BYG3 whole entry, looked up): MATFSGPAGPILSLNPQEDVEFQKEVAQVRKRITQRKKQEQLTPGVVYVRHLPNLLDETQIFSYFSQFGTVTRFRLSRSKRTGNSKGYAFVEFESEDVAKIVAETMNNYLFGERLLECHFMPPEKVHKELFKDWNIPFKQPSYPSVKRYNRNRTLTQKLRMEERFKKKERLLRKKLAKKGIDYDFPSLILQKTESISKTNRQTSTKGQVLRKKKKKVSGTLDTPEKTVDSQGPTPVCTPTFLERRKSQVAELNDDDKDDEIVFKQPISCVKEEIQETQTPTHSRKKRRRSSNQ
# UniProt Q9BPX3, sequence (Q9BPX3 whole entry, looked up): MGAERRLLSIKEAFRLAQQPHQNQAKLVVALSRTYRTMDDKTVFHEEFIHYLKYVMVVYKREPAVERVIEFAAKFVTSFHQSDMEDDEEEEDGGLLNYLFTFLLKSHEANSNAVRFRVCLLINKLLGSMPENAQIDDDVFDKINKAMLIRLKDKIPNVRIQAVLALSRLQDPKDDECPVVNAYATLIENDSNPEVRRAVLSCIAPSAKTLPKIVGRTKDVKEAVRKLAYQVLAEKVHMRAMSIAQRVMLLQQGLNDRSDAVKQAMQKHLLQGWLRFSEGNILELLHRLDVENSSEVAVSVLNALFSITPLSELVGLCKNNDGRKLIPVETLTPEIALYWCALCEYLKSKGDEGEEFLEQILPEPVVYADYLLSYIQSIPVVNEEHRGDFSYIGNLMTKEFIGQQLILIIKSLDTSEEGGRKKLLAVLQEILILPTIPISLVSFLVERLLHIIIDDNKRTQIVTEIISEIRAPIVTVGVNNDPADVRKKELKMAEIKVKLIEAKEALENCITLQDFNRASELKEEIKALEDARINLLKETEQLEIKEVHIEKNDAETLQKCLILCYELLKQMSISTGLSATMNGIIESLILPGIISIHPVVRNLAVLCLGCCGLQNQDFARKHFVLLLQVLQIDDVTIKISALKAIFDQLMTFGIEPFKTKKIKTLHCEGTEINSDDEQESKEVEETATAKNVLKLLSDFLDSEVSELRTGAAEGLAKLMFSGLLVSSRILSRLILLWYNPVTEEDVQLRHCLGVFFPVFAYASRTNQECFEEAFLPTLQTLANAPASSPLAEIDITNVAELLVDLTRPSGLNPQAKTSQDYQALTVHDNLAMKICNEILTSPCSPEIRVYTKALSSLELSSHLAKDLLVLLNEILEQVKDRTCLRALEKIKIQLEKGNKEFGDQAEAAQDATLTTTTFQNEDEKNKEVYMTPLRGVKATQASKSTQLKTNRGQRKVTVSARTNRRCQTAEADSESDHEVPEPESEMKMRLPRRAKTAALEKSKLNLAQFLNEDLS
# UniProt P35749, sequence (P35749 whole entry, looked up): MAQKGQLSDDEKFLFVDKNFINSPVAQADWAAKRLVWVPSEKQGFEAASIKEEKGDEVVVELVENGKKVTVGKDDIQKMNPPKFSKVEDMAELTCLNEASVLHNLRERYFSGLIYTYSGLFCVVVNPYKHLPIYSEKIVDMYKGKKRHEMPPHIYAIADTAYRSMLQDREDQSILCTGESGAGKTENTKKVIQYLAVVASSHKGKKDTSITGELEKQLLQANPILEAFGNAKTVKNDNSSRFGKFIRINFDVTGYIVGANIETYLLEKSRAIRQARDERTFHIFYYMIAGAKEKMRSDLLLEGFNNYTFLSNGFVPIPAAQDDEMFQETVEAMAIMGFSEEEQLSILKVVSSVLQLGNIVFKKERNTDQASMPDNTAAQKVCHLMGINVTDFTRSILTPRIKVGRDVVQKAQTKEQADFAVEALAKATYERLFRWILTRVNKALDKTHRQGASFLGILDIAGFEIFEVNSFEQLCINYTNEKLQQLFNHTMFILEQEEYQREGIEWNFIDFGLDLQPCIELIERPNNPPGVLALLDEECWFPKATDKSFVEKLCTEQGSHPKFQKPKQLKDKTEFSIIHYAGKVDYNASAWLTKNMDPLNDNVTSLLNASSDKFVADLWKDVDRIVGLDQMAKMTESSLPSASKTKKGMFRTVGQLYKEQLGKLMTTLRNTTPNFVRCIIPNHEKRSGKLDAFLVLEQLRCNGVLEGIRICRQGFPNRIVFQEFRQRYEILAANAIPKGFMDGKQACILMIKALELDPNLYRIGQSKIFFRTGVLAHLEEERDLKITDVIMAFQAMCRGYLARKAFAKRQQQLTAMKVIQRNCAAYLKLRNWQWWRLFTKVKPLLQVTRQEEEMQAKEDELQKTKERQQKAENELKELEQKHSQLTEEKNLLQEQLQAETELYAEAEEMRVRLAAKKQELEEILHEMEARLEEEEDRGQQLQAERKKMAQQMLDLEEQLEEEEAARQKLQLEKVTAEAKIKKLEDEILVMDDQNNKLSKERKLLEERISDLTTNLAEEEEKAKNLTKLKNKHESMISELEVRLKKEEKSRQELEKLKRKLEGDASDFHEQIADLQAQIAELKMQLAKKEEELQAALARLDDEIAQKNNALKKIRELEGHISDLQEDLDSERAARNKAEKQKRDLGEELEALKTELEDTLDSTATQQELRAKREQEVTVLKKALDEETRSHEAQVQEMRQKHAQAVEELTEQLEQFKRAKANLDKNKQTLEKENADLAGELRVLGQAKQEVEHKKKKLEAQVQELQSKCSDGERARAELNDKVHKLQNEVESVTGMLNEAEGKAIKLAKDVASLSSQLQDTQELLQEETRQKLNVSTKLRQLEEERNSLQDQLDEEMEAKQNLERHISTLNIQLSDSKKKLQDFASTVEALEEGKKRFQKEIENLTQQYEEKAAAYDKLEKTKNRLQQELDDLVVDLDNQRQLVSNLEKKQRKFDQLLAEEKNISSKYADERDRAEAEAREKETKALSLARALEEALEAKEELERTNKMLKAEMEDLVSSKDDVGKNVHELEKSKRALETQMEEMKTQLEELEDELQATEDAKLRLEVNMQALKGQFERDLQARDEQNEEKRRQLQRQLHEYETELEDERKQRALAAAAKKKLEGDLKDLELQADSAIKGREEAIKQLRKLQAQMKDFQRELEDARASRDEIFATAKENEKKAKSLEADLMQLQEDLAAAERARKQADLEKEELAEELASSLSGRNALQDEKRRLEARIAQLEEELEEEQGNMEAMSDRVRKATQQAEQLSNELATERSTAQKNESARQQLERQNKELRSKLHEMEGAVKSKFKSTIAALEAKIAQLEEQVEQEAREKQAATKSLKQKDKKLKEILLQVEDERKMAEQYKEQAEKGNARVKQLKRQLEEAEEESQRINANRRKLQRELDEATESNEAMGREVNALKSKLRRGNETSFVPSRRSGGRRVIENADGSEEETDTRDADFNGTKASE
# UniProt Q9ULX3, sequence (Q9ULX3 whole entry, looked up): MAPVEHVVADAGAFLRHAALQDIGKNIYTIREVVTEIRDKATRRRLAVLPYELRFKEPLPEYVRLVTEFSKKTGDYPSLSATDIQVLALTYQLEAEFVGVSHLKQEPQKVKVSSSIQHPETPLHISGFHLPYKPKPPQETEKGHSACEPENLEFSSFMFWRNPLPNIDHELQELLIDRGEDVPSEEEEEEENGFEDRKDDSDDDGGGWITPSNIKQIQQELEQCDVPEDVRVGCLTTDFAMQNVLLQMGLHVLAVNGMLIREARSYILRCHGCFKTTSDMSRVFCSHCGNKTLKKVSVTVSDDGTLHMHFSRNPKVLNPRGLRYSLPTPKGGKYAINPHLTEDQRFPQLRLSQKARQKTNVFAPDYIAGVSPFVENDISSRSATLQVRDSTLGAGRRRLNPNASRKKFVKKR
# UniProt Q96IV0, sequence (Q96IV0 whole entry, looked up): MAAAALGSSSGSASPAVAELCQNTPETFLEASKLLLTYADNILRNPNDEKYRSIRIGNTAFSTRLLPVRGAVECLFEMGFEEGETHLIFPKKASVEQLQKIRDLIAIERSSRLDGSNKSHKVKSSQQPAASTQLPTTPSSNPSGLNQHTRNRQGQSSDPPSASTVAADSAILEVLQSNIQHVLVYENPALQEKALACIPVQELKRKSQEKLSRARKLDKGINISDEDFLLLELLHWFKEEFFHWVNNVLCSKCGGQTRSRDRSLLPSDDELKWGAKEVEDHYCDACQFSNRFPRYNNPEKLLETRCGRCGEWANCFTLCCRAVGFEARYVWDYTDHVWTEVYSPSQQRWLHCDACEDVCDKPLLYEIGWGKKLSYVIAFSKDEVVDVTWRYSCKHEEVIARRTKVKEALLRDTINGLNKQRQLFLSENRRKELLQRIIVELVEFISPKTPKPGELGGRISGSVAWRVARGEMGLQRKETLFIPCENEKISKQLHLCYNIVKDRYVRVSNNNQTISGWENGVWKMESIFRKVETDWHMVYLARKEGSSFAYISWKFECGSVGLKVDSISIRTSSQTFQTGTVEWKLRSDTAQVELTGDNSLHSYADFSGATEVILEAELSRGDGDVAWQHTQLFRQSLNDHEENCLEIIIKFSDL
# UniProt Q9NQR4, sequence (Q9NQR4 whole entry, looked up): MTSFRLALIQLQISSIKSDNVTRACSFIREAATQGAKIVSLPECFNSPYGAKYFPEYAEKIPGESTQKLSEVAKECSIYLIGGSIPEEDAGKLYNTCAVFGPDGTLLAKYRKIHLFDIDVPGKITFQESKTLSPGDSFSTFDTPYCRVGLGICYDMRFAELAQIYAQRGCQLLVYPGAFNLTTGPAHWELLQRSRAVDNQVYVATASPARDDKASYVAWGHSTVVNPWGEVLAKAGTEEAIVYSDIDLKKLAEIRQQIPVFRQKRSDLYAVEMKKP
# UniProt P15559, sequence (P15559 whole entry, looked up): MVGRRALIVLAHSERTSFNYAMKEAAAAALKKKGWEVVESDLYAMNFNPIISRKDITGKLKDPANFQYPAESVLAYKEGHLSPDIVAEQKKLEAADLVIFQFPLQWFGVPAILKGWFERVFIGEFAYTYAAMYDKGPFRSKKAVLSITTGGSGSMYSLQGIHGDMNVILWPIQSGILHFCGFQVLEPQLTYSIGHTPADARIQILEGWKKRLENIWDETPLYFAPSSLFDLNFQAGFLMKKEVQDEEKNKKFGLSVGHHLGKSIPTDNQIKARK
Target,log2 fold change (alvocidib),log2 fold change (Tubastatin A),log2 fold change [1],log2 fold change (defactinib),log2 fold change [2],log2 fold change (encorafenib),log2 fold change [3],log2 fold change (alisertib),log2 fold change [4],log2 fold change (gefitinib)
NIT2 (UniProt Q9NQR4),0.046,0.047,-0.003,-0.05,0.013,-0.032,0.082,0.012,0.019,-0.017
NSUN2 (UniProt Q08J23),0.019,-0.097,-0.018,0.007,-0.024,-0.011,0.096,0.014,-0.007,-0.02
PANK4 (UniProt Q9NVE7),-0.009,-0.117,0.018,0.01,0.019,-0.011,0.498 (active),-0.028,0.013,-0.017
MYO1D (UniProt O94832),0.026,-0.091,-0.006,0.048,-0.008,0.058,-0.012,-0.019,0.012,-0.016
MRPL58 (UniProt Q14197),0,-0.065,0.027,-0.045,0.033,0.011,-0.078,-0.021,-0.02,-0.04
NOSIP (UniProt Q9Y314),-0.02,-0.156,0.018,0.05,0.004,0.014,0.02,-0.016,0.015,-0.049
ORC3 isoform 2 (UniProt Q9UBD5),0.006,-0.155,0.007,0.022,0.035,0.02,0.15,0.001,-0.009,-0.019
OSBPL3 isoform 2 (UniProt Q9H4L5),-0.013,-0.161,0.056,-0.11,-0.033,0.03,0.052,-0.043,-0.002,0.206
NGLY1 (UniProt Q96IV0),-0.041,-0.089,-0.013,0.022,0,-0.009,0.111,0.002,0.001,-0.044
PAFAH1B3 (UniProt Q15102),0.005,-0.067,0.019,0.065,-0.017,-0.016,0.212 (active),0.058,-0.022,-0.02
MTA2 (UniProt O94776),0.005,-0.049,-0.002,0.016,-0.01,0.009,0.134,0.012,-0.005,-0.02
NDUFS1 isoform 2 (UniProt P28331),0.008,-0.018,-0.024,0.028,0.014,-0.011,0.05,0.03,-0.025,-0.001
MRPS18A isoform 2 (UniProt Q9NVS2),0.18,-0.047,-0.156,-0.024,0.106,0.029,-0.037,0.041,-0.017,0.008
MYH11 isoform 2 (UniProt P35749),-0.042,-0.069,-0.028,-0.083,0.031,-0.002,0.07,0.002,-0.005,0.031
NUCB2 (UniProt P80303),0.061,0.036,0.007,-0.039,0.005,0.001,-0.027,0.003,0.014,0.004
NOB1 (UniProt Q9ULX3),0.077,-0.129,-0.005,0,-0.011,0.036,0.037,0.047,-0.031,-0.022
NCAPG (UniProt Q9BPX3),0.003,-0.113,0.011,0.024,0.01,-0.01,0.094,0.007,-0.01,0.003
OLA1 (UniProt Q9NTK5),-0.002,-0.095,0.019,-0.029,-0.02,0.008,-0.004,0.017,0.011,-0.026
OTC (UniProt P00480),-1.18 (active),0.148,-0.134,-0.188,-0.152,-0.047,-0.018,0.218,-0.023,0.184
NIPBL (UniProt Q6KC79),-0.008,-0.183,-0.04,0.006,0,0.008,0.09,-0.066,0.035,0.027
NIFK (UniProt Q9BYG3),0.009,-0.023,-0.023,0,0.095,0.039,-0.003,-0.073,-0.014,0.01
NUDT4 (UniProt Q9NZJ9),-0.001,-0.149,0.063,0.153,-0.066,0.051,-0.17,-0.036,0.001,-0.052
NUP93 (UniProt Q8N1F7),-0.006,-0.085,-0.013,0.023,-0.097,0.029,0.027,0.01,-0.007,0.014
NCOR1 (UniProt O75376),-0.028,-0.027,0.018,0.06,0.021,0.015,-0.007,0.01,0.018,-0.019
NELFA (UniProt Q9H3P2),0.036,-0.139,0.022,0.056,0.051,0,0.025,0.006,-0.006,-0.015
NUDT5 (UniProt Q9UKK9),-0.137,0.052,-0.01,0.072,-0.018,0.034,0.006,0.004,0.003,-0.002
NFKBIB (UniProt Q15653),-0.146,-0.077,0.053,-0.007,-0.006,0.006,0.06,0,-0.031,0.064
MTHFD1L (UniProt B7ZM99),0.029,-0.084,0.02,0.034,-0.01,-0.041,0.072,0.032,0.009,-0.007
NQO1 (UniProt P15559),0.007,-0.079,0.068,0.003,-0.111,0.043,0.159,-0.001,-0.042,0.009
ORC5 (UniProt O43913),0.001,-0.163,0.001,0.062,-0.008,0.049,0.165,-0.004,0.006,-0.011
